{
  "source": "PubChem BioAssay (Tox21)",
  "note": "Results filed as inconclusive are left out. Active and inactive are the calls of the source. Calls follow the shape of the dose curve; as a rule, active = well fitted cell-killing curve with a large enough effect in the repeat runs; inconclusive = weak or mixed curves, or effect the other way; inactive = flat fitted curve, though single readings scatter. % is scaled to controls: 0 for no effect and ±100 for the full control effect.",
  "data": [
    {"experiment": "qHTS assay to identify small molecule antagonists of the androgen receptor (AR) signaling pathway using the MDA cell line in the presence of 0.5 nM R1881 - cell viability counter screen (AID 1259242); also: nearly all actives have a fitted effect of over 45% in size", "conditions": "MDA-kb2 viability, CellTiter-Fluor protease fluorescence, 16 h; series mostly up to 92.4 µM; viability change, negative = cytotoxic: at the top concentration", "source_text": "U.S. Tox21 Program National Center for Advancing Translational Sciences [NCATS] NIH Chemical Genomics Center [NCGC] U.S. Environmental Protection Agency [EPA] National Institutes of Environmental Health Sciences [NIEHS] National Toxicology Program [NTP] U.S. Food and Drug Administration [FDA] Tox21 Assay Overview: Androgen receptor (AR) is an important member of the nuclear receptor family. Its signaling plays a critical role in AR-dependent prostate cancer and other androgen related diseases. Considerable attention has been given in the past decades to develop methods to study and screen for the environmental chemicals that have the potential to interfere with metabolic homeostasis, reproduction, developmental and behavioral functions. Therefore AR binding assay for screening androgen antagonists can be used to identify potential endocrine disruptors. MDA-kb2 cells (from ATCC, deposited by Wilson et al.) were used to screen for AR inhibitors against Tox21 compound libraries. These cells are human breast carcinoma cells that were stably transfected with a luciferase reporter gene under control of the MMTV promoter that contains response elements for both androgen receptor (AR) and glucocorticoid receptor (GR). The current screening for identification of AR inhibitors against Tox21 libraries used lower concentration of (0.5 nM) R1881 as a stimulator. The cytotoxicity of the Tox21 compound libraries against MDA-kb2 cell line was tested by measuring live-cell protease activity using CellTiter-Fluor assay in the same wells.\nTox21 Assay Protocol Summary: MDA-kb2 cells (cells cultured without CO2) were dispensed at 3,000 cells/well in 4 uL of culture medium into white wall/solid-bottom 1536-well plates (Corning Life Sciences, Corning, NY) using a Multidrop Combi (ThermoFisher Scientific, Waltham, MA) dispenser. After the assay plates were incubated at a 37C and 0% CO2 for 5 hr, 23 nL of compounds dissolved in DMSO, positive controls or DMSO only was transferred to the assay plate by a Pintool station (Kalypsys, San Diego, CA). The transfer of compounds was followed by the addition of 1 uL of 0.5 nM (final concentration) agonist (R1881)/culture medium using a Flying Reagent Dispenser (FRD, Aurora Discovery, San Diego, CA). The plates were incubated at 37C and 0% CO2 for 16 hr. For cytotoxicity assay, 1 uL of CellTiter-Fluor reagent (Promega Corporation, Madison, WI) was added to each well using the FRD and after 30 min incubation at 37C and 0% CO2, The fluorescence intensity was measured using ViewLux plate reader (PerkinElmer, Shelton, CT).", "values": [
      {"smiles": "CCC(=O)C(CCN(C)C)(c1ccccc1)c1ccccc1", "viability change, negative = cytotoxic": "4.62% [at 42.5 µM] (inactive)"},
      {"smiles": "COc1cc2c(cc1OC)[C@@]13CCN4CC5=CCO[C@H]6CC(=O)N2[C@H]1[C@H]6[C@H]5C[C@H]43", "viability change, negative = cytotoxic": "1.47% (inactive)"},
      {"smiles": "Fc1ccc(C2(Cn3cncn3)OC2c2ccccc2Cl)cc1", "note": "(stereo not given)", "viability change, negative = cytotoxic": "3.67% (inactive)"},
      {"smiles": "CC(=O)C(Cl)Cl", "viability change, negative = cytotoxic": "4.2% (inactive)"},
      {"smiles": "O=C(O)c1ccc2[nH]cc(CCCCN3CC=C(c4ccccc4)CC3)c2c1", "viability change, negative = cytotoxic": "-2.34% [at 42.5 µM] (inactive)"},
      {"smiles": "CC(C)(C)C(=O)C(Oc1ccc(Cl)cc1)n1cncn1", "note": "(stereo not given)", "viability change, negative = cytotoxic": "2.87% (inactive)"},
      {"smiles": "CCS(=O)(=O)CCSP(=O)(OC)OC", "viability change, negative = cytotoxic": "-3.56% (inactive)"},
      {"smiles": "Cc1ncsc1CCCl", "viability change, negative = cytotoxic": "12.5% [at 42.5 µM] (inactive)"},
      {"smiles": "CCOP(=S)(OCC)Oc1nc(Cl)n(C(C)C)n1", "viability change, negative = cytotoxic": "1.69% (inactive)"},
      {"smiles": "ClCC(Cl)Cl", "viability change, negative = cytotoxic": "2.01% (inactive)"},
      {"smiles": "[O]=[Cd]", "viability change, negative = cytotoxic": "-2.53% (inactive)"},
      {"smiles": "CNC(=O)Oc1cccc(C(C)C)c1", "viability change, negative = cytotoxic": "3.72% (inactive)"},
      {"smiles": "N#CCNCC#N", "viability change, negative = cytotoxic": "4.17% (inactive)"},
      {"smiles": "CNC(=O)Oc1ccc(N(C)C)c(C)c1", "viability change, negative = cytotoxic": "-1.85% (inactive)"},
      {"smiles": "COc1cc(OC)nc(NC(=O)NS(=O)(=O)c2ncccc2OCC(F)(F)F)n1", "viability change, negative = cytotoxic": "0.499% (inactive)"},
      {"smiles": "C(CCOCC1CO1)COCC1CO1", "note": "(stereo not given)", "viability change, negative = cytotoxic": "7.18% (inactive)"},
      {"smiles": "COc1cc(OC)nc(NC(=O)NS(=O)(=O)c2ncccc2C(=O)N(C)C)n1", "viability change, negative = cytotoxic": "2.77% (inactive)"},
      {"smiles": "CC(=O)CCc1ccc2c(c1)OCO2", "viability change, negative = cytotoxic": "2.24% (inactive)"},
      {"smiles": "COC(=O)c1ccccc1S(=O)(=O)NC(=O)Nc1nc(C)cc(C)n1", "viability change, negative = cytotoxic": "9.02% (inactive)"},
      {"smiles": "CCOP(=O)(N=C1SCCS1)OCC", "viability change, negative = cytotoxic": "0.511% (inactive)"},
      {"smiles": "Nc1cc2c3c(c1)C(c1ccccc1)=N[C@@H](NC(=O)c1cccnc1)C(=O)N3CC2", "viability change, negative = cytotoxic": "-7.97% (inactive)"},
      {"smiles": "CC(=O)CC(c1ccc(Cl)cc1)c1c(O)c2ccccc2oc1=O", "note": "(stereo not given)", "viability change, negative = cytotoxic": "-4.94% (inactive)"},
      {"smiles": "CCOP(=S)(OCC)SCSP(=S)(OCC)OCC", "viability change, negative = cytotoxic": "8.31% (inactive)"},
      {"smiles": "Clc1cccc(N2CCNCC2)c1", "viability change, negative = cytotoxic": "1.92% [at 42.5 µM] (inactive)"},
      {"smiles": "CNC(=O)Oc1ccccc1C1OCCO1", "viability change, negative = cytotoxic": "-1.23% (inactive)"},
      {"smiles": "O=C(N[C@H]1CN2CCC1CC2)c1cc2ccoc2cn1", "viability change, negative = cytotoxic": "-0.4% (inactive)"},
      {"smiles": "C[C@H]1CCC[C@H](O)CCCCCc2cc(O)cc(O)c2C(=O)O1", "viability change, negative = cytotoxic": "-13.4% (inactive)"},
      {"smiles": "ClC(Cl)C(Cl)Cl", "viability change, negative = cytotoxic": "0.576% (inactive)"},
      {"smiles": "O=C1CN2CCOC2(c2ccccc2Cl)c2cc(Cl)ccc2N1", "note": "(stereo not given)", "viability change, negative = cytotoxic": "7.08% [at 42.5 µM] (inactive)"},
      {"smiles": "CC(Cl)(Cl)[N+](=O)[O-]", "viability change, negative = cytotoxic": "0.622% (inactive)"},
      {"smiles": "CCC1(c2ccccc2)C(=O)NC(=O)NC1=O", "viability change, negative = cytotoxic": "2.85% (inactive)"},
      {"smiles": "CCC(Cl)[N+](=O)[O-]", "note": "(stereo not given)", "viability change, negative = cytotoxic": "1.57% (inactive)"},
      {"smiles": "CCC(C)n1c(=O)[nH]c(C)c(Br)c1=O", "note": "(stereo not given)", "viability change, negative = cytotoxic": "-1.83% (inactive)"},
      {"smiles": "O=C(Oc1ccc(Br)cc1)N1CCN2CCC1CC2", "viability change, negative = cytotoxic": "-0.984% (inactive)"},
      {"smiles": "CCOP(=S)(OCC)Oc1ncn(-c2ccccc2)n1", "viability change, negative = cytotoxic": "-0.869% (inactive)"},
      {"smiles": "N#Cc1ccncc1", "viability change, negative = cytotoxic": "-4.35% (inactive)"},
      {"smiles": "CCCSC(=O)Cl", "viability change, negative = cytotoxic": "-0.569% (inactive)"},
      {"smiles": "Cc1cc(C)nc(Nc2ccccc2)n1", "viability change, negative = cytotoxic": "1.56% (inactive)"},
      {"smiles": "CC(C)NCC(O)c1ccc(N)c(C#N)c1", "note": "(stereo not given)", "viability change, negative = cytotoxic": "3.86% [at 42.5 µM] (inactive)"},
      {"smiles": "COc1cc(OC)nc(Sc2cccc(Cl)c2C(=O)O)n1", "viability change, negative = cytotoxic": "-6.36% (inactive)"}
    ]}
  ]
}
